Test results published in PubChem BioAssay (Tox21).
Records with an inconclusive call do not appear. Activity calls are given as the source filed them. Unless noted, calls come from the whole dose curve; as a rule, active = well fitted curve in the direction sought with a large enough effect in the repeat runs; inconclusive = weak or mixed curves; inactive = no such curve, though single readings can be large; an effect the other way counts as inactive or inconclusive.

How the values were obtained:
[1] = target: Thyrotropin receptor (Homo sapiens) (UniProt P16473); assay: qHTS assay to identify small molecule agonists of the thyroid stimulating hormone receptor (TSHR) signaling pathway (AID 1224843; calls by dose curve; note: nearly all actives have a fitted effect of over 45% in size)
Method in brief: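 Screening of the Tox21 10K collection used HEK293 cells engineered with TSHR at 800 cells per well. After a 30-min room-temperature compound exposure, HTRF cAMP reagents were added and fluorescence recorded 1 h later.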

[2] = qHTS assay to identify small molecule agonists of the hypoxia (HIF-1) signaling pathway - cell viability counter screen (AID 1224844; calls by dose curve; note: nearly all actives have a fitted effect of over 50% in size)
Method in brief: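 Multiplexed with the HRE beta-lactamase assay, this viability read used CellTiter-Glo luminescence (30 min, RT) on HRE-bla ME-180 cells treated 17 hrs with compounds in 0.5% dialyzed FBS medium.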

[3] = qHTS assay to identify small molecule agonists of H2AX (AID 1224845; active = well fitted activation curve with a large enough effect in the signal ratio in the repeat runs, not every such curve was filed as active; the % refers to the signal ratio)
Method in brief: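 Phospho-H2AX Ser139 measured by HTRF (ex 320 nm; em 665 and 620 nm) after 24 hr antibody incubation. Compounds, 15 concentrations, 0.76% DMSO, were applied to CHO-K1 cells for 3hr at 37C before lysis.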

[4] = qHTS assay to identify small molecule agonists of the hypoxia (HIF-1) signaling pathway (AID 1224846; active = well fitted activation curve with a large enough effect in the signal ratio in the repeat runs, not every such curve was filed as active; the % refers to the signal ratio)
Method in brief: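 Hypoxia-pathway activation was scored as increased beta-lactamase from an HRE-controlled reporter in ME-180 cells; plated at 2,000 cells per well with 0.5% dialyzed FBS, they were exposed 17 hrs to compounds and then given CCF4-AM.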

[5] = qHTS assay to identify small molecule agonists of H2AX - cell viability counter screen (AID 1224847; calls by dose curve; note: top concentration of the series differs between compounds; nearly all actives have a fitted effect of over 30% in size)
Method in brief: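 Wild-type CHO-K1 cells (10% FBS medium) were plated overnight at 37C, exposed to compounds at 15 concentrations for 3 hr at 37C (0.76% DMSO final), and viability was read as CellTiter-Glo luminescence after 30 min at room temperature.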

[6] = qHTS assay to identify small molecule agonists of the estrogen related receptor (ERR) signaling pathway from Tox21 library (AID 1224849; calls by dose curve; note: nearly all actives have a fitted effect of over 15% in size); settings: ERR reporter cell line, ONE-Glo luciferase, 18 h; at 92.4 µM (top of the series) unless noted
Method in brief: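 Six hours post-seeding at 37 C/5% CO2, ERR cells receive DMSO-solubilised compounds; after 18 h at 37 C, ONE-Glo reagent is applied and luminescence recorded.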

[7] = qHTS RealTime-Glo MT Cell Viability Assay in HepG2 cells - 24 hour (AID 1224867); note: nearly all actives have a fitted effect of over 50% in size
Method in brief: (§1)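 Cells + NanoLuc/prosubstrate dispensed (600 cells/well) → 5 h at 37 C/5% CO2 → compounds in DMSO transferred → 40 h incubation at 37 C, luminescence read at 0, 8, 16, 24, 32, 40 h.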

[8] = qHTS RealTime-Glo MT Cell Viability Assay in HEK293 cells - 32 hour (AID 1224868); note: top concentration of the series differs between compounds; nearly all actives have a fitted effect of over 50% in size
Method in brief: (§2)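 Tox21 10K qHTS, HEK293, 600 cells/well, RealTime-Glo reagent co-dispensed with cells; 5 h preincubation, compound by pintool, 37 C, luminescence at 0–40 h.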

[9] = A CellTox Green Cytotoxicity Assay to monitor cytotoxicity in HEK293 cells - 0 hour (AID 1224869); note: nearly all actives have a fitted effect of over 50% in size
Method in brief: (§3)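 Seeding of HEK293 cells together with cytotoxicity dye preceded a 5 h incubation at 37 C/5% CO2. Test compounds in DMSO were then added and fluorescence monitored across 40 h.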

[10] = qHTS RealTime-Glo MT Cell Viability Assay in HepG2 cells - 40 hour (AID 1224870); note: nearly all actives have a fitted effect of over 50% in size
Method in brief: (§4)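 Real-time viability: cells seeded at 600 per well together with NanoLuc and cell-permeant prosubstrate, compounds added after 5 h incubation. Luminescence tracked at 0, 8, 16, 24, 32 and 40 h of exposure.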

[11] = A CellTox Green Cytotoxicity Assay to monitor cytotoxicity in HEK293 cells - 40 hour (AID 1224871); note: nearly all actives have a fitted effect of over 45% in size
Method in brief: as §3

[12] = qHTS RealTime-Glo MT Cell Viability Assay in HEK293 cells - 16 hour (AID 1224872)
Method in brief: as §2

[13] = qHTS RealTime-Glo MT Cell Viability Assay in HepG2 cells - 8 hour (AID 1224873); note: nearly all actives have a fitted effect of over 55% in size
Method in brief: as §4

[14] = qHTS RealTime-Glo MT Cell Viability Assay in HEK293 cells - 40 hour (AID 1224874); settings: RealTime-Glo luminescence; max response: stronger effect = lower value; note: nearly all actives have a fitted effect of over 50% in size
Method in brief: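 Tox21 screen in HEK293 using RealTime-Glo MT chemistry, with cells and reagent co-dispensed. Luminescence proportional to viable cell number was captured at intervals during 40 h compound exposure at 37 C.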

[15] = A CellTox Green Cytotoxicity Assay to monitor cytotoxicity in HEK293 cells - 24 hour (AID 1224875); note: nearly all actives have a fitted effect of over 45% in size
Method in brief: as §3

[16] = A CellTox Green Cytotoxicity Assay to monitor cytotoxicity in HepG2 cells - 16 hour (AID 1224876); note: nearly all actives have a fitted effect of over 45% in size
Method in brief: (§5)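 Nonlytic assay: viable cells exclude the dye, so fluorescence scales with cell death. HepG2 at 600 cells/well, compounds added after 5 h, signal read across 40 h.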

[17] = qHTS RealTime-Glo MT Cell Viability Assay in HepG2 cells - 32 hour (AID 1224877); note: nearly all actives have a fitted effect of over 55% in size
Method in brief: as §1

[18] = A CellTox Green Cytotoxicity Assay to monitor cytotoxicity in HepG2 cells - 24 hour (AID 1224878); note: nearly all actives have a fitted effect of over 45% in size
Method in brief: as §5

[19] = A CellTox Green Cytotoxicity Assay to monitor cytotoxicity in HepG2 cells - 40 hour (AID 1224879); note: nearly all actives have a fitted effect of over 40% in size
Method in brief: as §5
% is set by controls: 0 for no effect and ±100 for the full control effect.

Chain of Thyrotropin receptor (Homo sapiens) (P16473 whole entry, looked up): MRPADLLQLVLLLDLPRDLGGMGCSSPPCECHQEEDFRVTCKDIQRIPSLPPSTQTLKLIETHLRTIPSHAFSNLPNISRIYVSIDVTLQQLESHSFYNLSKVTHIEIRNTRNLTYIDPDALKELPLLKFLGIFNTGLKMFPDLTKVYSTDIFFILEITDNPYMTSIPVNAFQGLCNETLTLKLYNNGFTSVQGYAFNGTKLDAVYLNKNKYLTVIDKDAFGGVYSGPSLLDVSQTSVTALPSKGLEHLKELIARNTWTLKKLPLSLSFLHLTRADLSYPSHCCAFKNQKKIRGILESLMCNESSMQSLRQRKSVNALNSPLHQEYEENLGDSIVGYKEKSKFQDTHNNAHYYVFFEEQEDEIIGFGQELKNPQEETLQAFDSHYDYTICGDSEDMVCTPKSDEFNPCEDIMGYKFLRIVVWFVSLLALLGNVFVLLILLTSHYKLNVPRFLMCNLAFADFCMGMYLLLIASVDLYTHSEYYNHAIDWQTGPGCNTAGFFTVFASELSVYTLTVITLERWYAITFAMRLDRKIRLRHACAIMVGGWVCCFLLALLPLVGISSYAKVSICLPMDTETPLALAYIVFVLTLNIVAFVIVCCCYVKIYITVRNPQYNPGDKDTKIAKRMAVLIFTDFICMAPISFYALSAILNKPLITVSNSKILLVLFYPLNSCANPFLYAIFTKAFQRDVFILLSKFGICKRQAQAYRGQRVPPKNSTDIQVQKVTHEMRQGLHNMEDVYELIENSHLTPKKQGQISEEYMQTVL

COCCOCCOCCOCCOCCO
inactive: Potency [1] | outcome [2] | outcome [3] | outcome [4] | Potency [5] | activity change, positive = activation [6] 2.08% | outcome [7] | Potency [8] | outcome [9] | outcome [10] | Potency [11] | Potency [12] | outcome [13] | max response [14] 0.969% | outcome [15] | outcome [16] | outcome [17]

CC(CO)c1ccccc1 (stereo not given)
inactive: Potency [1] | outcome [2] | outcome [3] | outcome [4] | Potency [5] | outcome [7] | Potency [8] | outcome [9] | outcome [10] | Potency [11] | Potency [12] | outcome [13] | max response [14] -0.132% | outcome [15] | outcome [16] | outcome [17] | outcome [18] | Potency [19]

O=C1CCCC(=O)O1
inactive: Potency [1] | outcome [2] | outcome [3] | outcome [4] | Potency [5] | outcome [7] | Potency [8] | outcome [9] | outcome [10] | Potency [11] | Potency [12] | outcome [13] | max response [14] 15.9% | outcome [15] | outcome [16] | outcome [17] | outcome [18] | Potency [19]

CCC(C)NC(N)=O (stereo not given)
inactive: Potency [1] | outcome [2] | outcome [3] | outcome [4] | Potency [5] | outcome [7] | Potency [8] | outcome [9] | outcome [10] | Potency [11] | Potency [12] | outcome [13] | max response [14] 0.218% | outcome [15] | outcome [16] | outcome [17] | outcome [18] | Potency [19]

CC/C=C\CC1=C(C)CCC1=O
inactive: Potency [1] | outcome [2] | outcome [3] | outcome [4] | Potency [5] | activity change, positive = activation [6] -10.1% | outcome [7] | Potency [8] | outcome [9] | outcome [10] | Potency [11] | Potency [12] | outcome [13] | max response [14] 0.983% | outcome [15] | outcome [16] | outcome [17] | outcome [18] | Potency [19]

NCCN1CCOCC1
inactive: Potency [1] | outcome [2] | outcome [3] | outcome [4] | Potency [5] | outcome [7] | Potency [8] | outcome [9] | outcome [10] | Potency [11] | Potency [12] | outcome [13] | max response [14] 1.04% | outcome [15] | outcome [16] | outcome [17] | outcome [18] | Potency [19]

CCC(CC)CO
inactive: Potency [1] | outcome [2] | outcome [3] | outcome [4] | Potency [5] | outcome [7] | Potency [8] | outcome [9] | outcome [10] | Potency [11] | Potency [12] | outcome [13] | max response [14] 3.01% | outcome [15] | outcome [16] | outcome [17] | outcome [18] | Potency [19]

O=C(O)Cc1cn(-c2ccccc2)nc1-c1ccc(Cl)cc1
inactive: Potency [1] | outcome [2] | outcome [3] | outcome [4] | Potency [5] | outcome [7] | Potency [8] | outcome [9] | Potency [11] | Potency [12] | outcome [13] | max response [14] -3.35% | outcome [15] | outcome [16] | outcome [17] | outcome [18] | Potency [19]

O=C(OCC1(COC(=O)c2cccnc2)CCCC(COC(=O)c2cccnc2)(COC(=O)c2cccnc2)C1O)c1cccnc1
inactive: Potency [1] | outcome [2] | outcome [3] | outcome [4] | Potency [5] | outcome [7] | Potency [8] | outcome [9] | outcome [10] | Potency [11] | outcome [13] | max response [14] 1.63% | outcome [15] | outcome [16] | outcome [17] | outcome [18]

O=C(CCN1CCN(CCO)CC1)N1c2ccccc2Sc2ccc(C(F)(F)F)cc21
inactive: Potency [1] | outcome [2] | outcome [3] | outcome [4] | Potency [5] | outcome [7] | Potency [8] | outcome [9] | Potency [11] | Potency [12] | outcome [13] | max response [14] -11.6% | outcome [15] | outcome [17] | outcome [18]

CC(C)C(=O)OCCc1ccccc1
inactive: Potency [1] | outcome [2] | outcome [3] | outcome [4] | Potency [5] | outcome [7] | Potency [8] | outcome [9] | outcome [10] | outcome [13] | max response [14] -2.86% | outcome [15] | outcome [16] | outcome [18]

O=C(NCCc1c[nH]c2ccccc12)c1cccnc1
inactive: Potency [1] | outcome [2] | outcome [3] | outcome [4] | Potency [5] | outcome [7] | Potency [8] | outcome [9] | Potency [11] | Potency [12] | outcome [13] | max response [14] -11.8% | outcome [15] | outcome [16] | outcome [17] | outcome [18] | Potency [19]

O=C(OCC(COC(=O)c1cccnc1)(COC(=O)c1cccnc1)COC(=O)c1cccnc1)c1cccnc1
inactive: Potency [1] | outcome [2] | outcome [3] | outcome [4] | Potency [5] | outcome [7] | Potency [8] | outcome [9] | outcome [10] | Potency [11] | outcome [13] | max response [14] 10.7% | outcome [15] | outcome [16] | outcome [17] | outcome [18]

C=COCCOCCOCCOC=C
inactive: Potency [1] | outcome [2] | outcome [3] | outcome [4] | Potency [5] | outcome [7] | outcome [9] | outcome [10] | Potency [11] | Potency [12] | outcome [13] | max response [14] 1.1% | outcome [15] | outcome [16] | outcome [17] | outcome [18] | Potency [19]

CC(=O)OC(C)OC(=O)C(C)c1ccc(-c2ccccc2)c(F)c1 (stereo not given)
inactive: Potency [1] | outcome [2] | outcome [3] | outcome [4] | Potency [5] | outcome [7] | Potency [8] | outcome [9] | outcome [10] | Potency [11] | Potency [12] | outcome [13] | max response [14] 3.38% | outcome [15] | outcome [17] | outcome [18] | Potency [19]
